Screening results deposited in PubChem by several laboratories.
tim10-1 inh = growth inhibitors of tim10-1 mutant yeast, primary screen, luminescence, uHTS; S. cerevisiae tim10-1 ts strain growth, BacTiter-Glo, 24 h; inhibition, % at 20 µM; 2.2% of 330,000 active;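 active = inhibition of at least 40%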;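 note: mutant grown at 25 °C; 0% = DMSO wells with yeast and 100% = wells holding no yeast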
Rce1 inhib = yeast Rce1p protease inhibitors, primary screen, biochemical, fluorescence, cell-free homogeneous; 0.27% of 290,000 active; AID 2563, 2010; yeast membranes, quenched prenylated peptide cleavage fluorescence; CAAX prenyl protease 2 (Saccharomyces cerevisiae (strain ATCC 204508 / S288c)), Q03530; calls only;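 active = fall in fluorescence gain of 50% or more versus controls, with final raw signal at or below 3038400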;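 note: plate controls were neutral control wells for no effect and wells lacking membranes for full effect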
Target sequence (Q03530 whole entry, looked up): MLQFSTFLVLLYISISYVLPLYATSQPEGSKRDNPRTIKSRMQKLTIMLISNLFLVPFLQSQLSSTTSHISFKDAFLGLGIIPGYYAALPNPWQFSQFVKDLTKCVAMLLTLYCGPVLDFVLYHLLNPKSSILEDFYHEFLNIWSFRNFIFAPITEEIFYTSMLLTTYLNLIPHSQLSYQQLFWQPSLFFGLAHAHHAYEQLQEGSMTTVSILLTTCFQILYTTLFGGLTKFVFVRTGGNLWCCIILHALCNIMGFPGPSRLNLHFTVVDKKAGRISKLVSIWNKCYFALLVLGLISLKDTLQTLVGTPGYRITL
PfHsp90 set2 = growth inhibition of PfHsp90-expressing yeast, primary screen, antimalarial PfHsp90 inhibitor project, S. cerevisiae, BacTiter-Glo luminescence, single point, set 2 | BacTiter-Glo ATP, 48 h; yeast lacking PDR1 and PDR3 efflux regulators | inhibition, % at 9.4 µM | 0.32% of 310,000 active | AID 504621, 2011;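 active = every replicate shows inhibition above about 80%, whatever the replicate mean, limit read from the data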;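 note: 0% = DMSO neutral controls and 100% = 20 µM radicicol positive controls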
tim23-1 inh = growth inhibitors of tim23-1 mutant yeast, primary screen, luminescence, uHTS; S. cerevisiae tim23-1 growth, BacTiter-Glo luminescence, 24 h; inhibition, % at 20 µM; 1.3% of 330,000 active; AID 463212, 2010;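 active = growth inhibition of the mutant yeast at or above 50%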;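 note: temperature-sensitive mutant grown at 25 °C; plate controls were DMSO-treated mutant yeast for no effect and medium wells lacking yeast for full effect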
TIM10 inh = growth inhibitors of isogenic TIM10 control yeast, primary screen, counter-screen for tim10-1 yeast inhibitor project, luminescence, uHTS. S. cerevisiae TIM10 strain growth, BacTiter-Glo luminescence, 24 h. inhibition, % at 10 µM. 1.4% of 330,000 active. AID 463195, 2010;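 active = inhibition of 40% or more at the single tested concentration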;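 note: wild-type TIM10 isogenic control strain grown at permissive 25 °C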
tim10-1 conf = growth inhibitors of tim10-1 mutant yeast, confirmation, single concentration, luminescence, S. cerevisiae. shares compounds with tim10-1 inh. S. cerevisiae tim10-1 ts strain growth, BacTiter-Glo, 24 h. inhibition, % at 20 µM. 56% of 7,400 active. AID 463213, 2010;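 active = inhibition of yeast growth at or above a set limit in either of two repeat tests at 20 µM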;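 note: tim10-1 mutant grown at permissive 25 °C to find synthetic lethal compounds; 0% = DMSO yeast wells and 100% = medium wells without yeast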
tim10 confirm = growth inhibitors of wild-type TIM10 yeast, confirmation, counter-screen for tim10-1 synthetic lethality project, single concentration, luminescence, S. cerevisiae; AID 463215, 2010; inhibition, % at 10 µM; shares compounds with TIM10 inh; 63% of 4,600 active; S. cerevisiae tim10 strain growth, BacTiter-Glo luminescence, 24 h;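 active = inhibition of yeast growth at or above a set limit in either of two replicates at 10 µM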;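 note: this counterscreen used the strain with wild-type TIM10; 0% = yeast with DMSO and 100% = medium wells lacking yeast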
* marks the source's active call; other numbers are inactive results; i = inactive; . = not tested or not shown. Compounds with a hit are over-represented: about 3.7% of the library has one in this group of screens.

SMILES	tim10-1 inh	Rce1 inhib	PfHsp90 set2	tim23-1 inh	TIM10 inh	tim10-1 conf	tim10 confirm
O=C(CN1CCN(S(=O)(=O)c2ccc(Cl)cc2)CC1)Nc1ccc2c(c1)OCO2	34	i	-19	32	-6	.	.
Cc1[nH]nc2c1-c1nc3ccccc3nc1C(C)(C)C2	44*	i	.	38	44*	35*	25
Cc1ccc(-n2c(SCC(=O)N3CCOCC3)nc(O)c(Cc3ccccc3)c2=O)cc1	4	i	7	16	5	.	.
O=C(/C=C/c1ccccc1Cl)Nc1cccc(O)c1	-10	i	13	28	32	.	.
COc1ccc(NC(=S)N2CCC(c3ccccc3)C2)cc1 (configuration not stated)	36	i	8	28	8	.	.
O=C(Oc1ccc(/C=N/O)cc1)c1ccccc1Cl	52*	i	3	47	57*	45*	29
O=C(c1ccco1)N1CCN(C(=O)c2cc3sccc3n2Cc2ccccc2)CC1	42*	i	2	47	43*	43*	34*
CC(C)c1ccc(OCC(O)CN2CCN(c3ccccc3)CC2)cc1 (configuration not stated)	-40	i	-24	-229	-122	.	.
CCOC(=O)N1CCN(C(=O)C(=O)N/N=C/c2ccc(OC)cc2OC)CC1	-6	i	-1	-8	5	.	.
N#C/C(=C/c1cccnc1)c1ccccc1	1	i	14	18	5	.	.
COCn1c(=O)c2c(nc(SC3=NCCS3)n2Cc2ccccc2C)n(COC)c1=O	47*	i	-67	40	43*	19	35*
CCOc1ccc(CCN2C(=S)N([C@@H](CC(C)C)CN3CCCC3CN3C(=S)NC[C@@H]3CC(C)C)C[C@@H]2CC(C)C)cc1 (some centres not stated)	.	.	-12	.	.	.	.
FC(F)(F)c1ccccc1NC(=S)Nc1ccccc1	9	i	6	7	14	.	.
COCCC(=O)N1CCC(Oc2ccc(C(=O)NC(C)CCn3cccn3)cc2)CC1 (configuration not stated)	5	i	16	9	-1	.	.
COc1ccc2nc3oc(C(=O)N4CCN(c5cccc(Cl)c5)CC4)cc3cc2c1	60*	i	-12	37	63*	9	10
CN1/C(=C\C(=O)Nc2cccc(Cl)c2)C(C)(C)c2ccccc21	40*	i	-2	47	41*	34*	43*
CCOC(=O)c1ccc(N2C(=O)CC(Sc3nnc(C)s3)C2=O)cc1 (configuration not stated)	55*	i	-31	38	65*	78*	60*
CC(C)Oc1ccc(C(=O)Nc2nc3ccccc3[nH]2)cc1	-11	.	52	13	17	.	.
Cc1cccc(N2CCN(Cc3oc(CO)cc(=O)c3O)CC2)c1C	22	i	9	-4	-1	.	.
COc1ccc(NC(=O)COC(=O)c2ccc([N+](=O)[O-])o2)cc1Cl	-136	i	2	-85	-207	.	.
CC1Oc2ccccc2OC1(O)c1ccc2ccccc2n1 (configuration not stated)	9	i	-6	25	5	.	.
Cc1ccccc1NC1=NC(=S)N(c2ccccc2)C12CCCCC2	54*	i	-26	50	50*	46*	-39
Cc1ccccc1-n1sc2cc(F)ccc2c1=O	40*	.	.	41	49*	38*	70*
Cc1cc(C)c(S(=O)(=O)N(CC(=O)N2CCCC2)C2CCCCC2)c(C)c1	40*	i	.	48	43*	23	14
COc1ccccc1OCCNC(=O)c1ccc(C)o1	16	i	6	15	9	.	.
SMILES	tim10-1 inh	Rce1 inhib	PfHsp90 set2	tim23-1 inh	TIM10 inh	tim10-1 conf	tim10 confirm
CCOC(=O)Cc1csc(Nc2ccc(Cl)cc2)n1	52*	i	-5	40	48*	41*	36*
COc1cc(/C=C2\SC(=S)N(Nc3ncc(C(F)(F)F)cc3Cl)C2=O)ccc1O	48*	i	106*	39	51*	28	42*
CCOc1ccc(CCNC(=O)CN2C(=O)CCSc3ccccc32)cc1	15	i	-17	33	23	.	.
COc1ccc(-n2cc(-c3ccc(Cl)cc3)[nH]c2=S)cc1	7	i	-40	-10	-19	.	.
COc1cccc(-c2noc(C3CCCN(C(=O)Cc4ccccc4)C3)n2)c1 (configuration not stated)	40*	i	5	39	41*	36*	24
COCCNC(=S)N/N=C(\C)c1ccc(OC)cc1	15	i	-3	9	6	.	.
N/C(=N\OC(=O)CCCOc1ccc(Cl)cc1Cl)c1ccncc1	54*	i	15	6	43*	30*	4
COCCCn1c(SCC(=O)n2c(C)c(C)c3ccccc32)nnc1-c1ccoc1C	44*	i	13	34	40*	33*	-6
NNC(=O)c1ncoc1-c1ccc(Cl)cc1	13	i	7	17	6	.	.
CCN(CC)c1ncnc2c1ncn2Cc1c(Cl)cccc1Cl	50*	i	-7	41	42*	37*	-8
COc1ccc(Cn2c(SCc3ccc(C)cc3)nc3cc(OC)c(OC)cc3c2=N)cc1Cl	90*	i	41	42	62*	87*	-6
O=C(c1ccc(-c2cccc([N+](=O)[O-])c2)o1)N1CCN(c2ccc([N+](=O)[O-])cc2)CC1	22	.	-6	27	5	.	.
Cc1sc2c(c1C)c(=O)n(-c1cccc(C(F)(F)F)c1)c(=O)n2CC(=O)NCc1ccco1	2	i	36	14	0	.	.
CCN(CC(=O)Nc1cc(C)nn1-c1nc(C)cc(C)n1)Cc1ccccc1	44*	i	-15	29	44*	19	-27
O=C1CS/C(=C/C(=O)c2ccccc2)N1	-25	i	-4	35	5	.	.
O=C(N/N=C/c1cc(Br)cs1)c1ccccc1[N+](=O)[O-]	32	i	19	8	5	.	.
CCOC(=O)c1oc2ccccc2c1COC(=O)CNC(=O)c1ccc(C)cc1	9	i	6	16	7	.	.
c1ccc2c(c1)OCC(c1nnc3sc(-c4ccc5c(c4)OCO5)nn13)O2 (configuration not stated)	42*	i	-53	27	48*	28	13
